Compound activity from PubChem.
MEP2 TOR yeast – alters MEP2-GFP fluorescence in TOR pathway yeast screen; hit rate 0.51% among 330,000; GFP response vs DMSO, % at 10 µM; AID 2016; S. cerevisiae MEP2-GFP strain, flow cytometry GFP, 3 h; 100% = DMSO control level;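 active = GFP response versus DMSO above a set limit, roughly screen mean plus 3 SD, cut at about 180% in these data; inconclusive = fewer than 70 cells counted for a yeast strain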;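 also: median GFP fluorescence of the barcode-gated MEP2-GFP cells per well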
LAP4 TOR yeast – yeast TOR pathway LAP4-GFP modulation; S. cerevisiae LAP4-GFP multiplex, flow cytometry GFP, 3 h; median GFP as percent of DMSO wells; GFP response vs DMSO, % at 10 µM; hit rate 0.34% among 320,000;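 active = GFP response vs DMSO above a set limit, about the screen mean plus 3 SD, cut at about 150% in these data; inconclusive = under 70 cell events counted for the yeast strain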
RPL19A-GFP yeast – yeast TOR pathway RPL19A-GFP modulation; hit rate 0.3% among 330,000; percent response vs DMSO, % at 10 µM; S. cerevisiae RPL19A-GFP strain, flow cytometry, 3 h; hits give low values;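 active = percent response vs DMSO below 50%; inconclusive = fewer than 70 events counted for the yeast strain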;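 also: median channel GFP fluorescence of the barcoded RPL19A-GFP strain; ratio of sample median GFP to plate DMSO average so 100% = DMSO; lower means less RPL19A-GFP as with rapamycin TOR inhibition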
AGP1 TOR yeast – modulators of TOR pathway AGP1-GFP in S. cerevisiae; AID 2066; S. cerevisiae AGP1-GFP multiplex flow cytometry, 3 h; GFP as percent of DMSO wells; hit rate 0.02% among 320,000; GFP response vs DMSO, % at 10 µM;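 active = GFP response relative to DMSO above a set limit, near screen average plus 3 SD, cut at about 150% in these data; inconclusive = fewer than 70 cells counted for the yeast strain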;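 also: median GFP channel fluorescence of the gated AGP1 strain per well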
CIT2 TOR yeast – alters CIT2-GFP fluorescence in TOR pathway yeast screen. S. cerevisiae CIT2-GFP strain, flow cytometry, 3 h; 100 means same as DMSO wells. AID 2029. GFP response vs DMSO, % at 10 µM. hit rate 0.065% among 320,000;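 active = GFP response relative to DMSO above a set limit, near the screen mean plus 3 SD, cut at about 150% in these data; inconclusive = Fewer than 70 cells measured for a yeast strain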;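 also: ratio of well median GFP fluorescence to mean of DMSO wells on the plate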
LAP4-GFP pick2 – second confirmation of modulators of TOR reporter LAP4-GFP in yeast | shares compounds with LAP4 TOR yeast | S. cerevisiae LAP4-GFP strain, flow cytometry GFP, 3 h | GFP response vs DMSO, % at 10 µM | hit rate 20% among 590;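 active = GFP signal as percent of the solvent control above about 150%, meaning raised reporter expression, limit read from the data; inconclusive = fewer than 70 cells counted in the well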;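 also: ratio of well median GFP fluorescence to plate DMSO mean so 100% = DMSO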
MEP2-GFP pick2 – second confirmation of modulators of TOR reporter MEP2-GFP in yeast; shares compounds with LAP4 TOR yeast; S. cerevisiae MEP2-GFP strain, flow cytometry GFP, 3 h; GFP response vs DMSO, % at 10 µM; hit rate 10% among 590;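 active = GFP signal above 150% of the solvent control wells, that is a rise of more than half; inconclusive = fewer than 70 yeast cells counted in the well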;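 also: median channel GFP fluorescence of all gated yeast cells per well; ratio of median GFP to plate DMSO average so 100% = DMSO level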
RPL19A GFP CP2 – reconfirmed modulator of RPL19A-GFP TOR reporter in yeast; hit rate 3% among 590; S. cerevisiae RPL19A-GFP strain, flow cytometry GFP, 3 h; hits give low values; 100% means same as DMSO wells; AID 2623; shares compounds with LAP4 TOR yeast; GFP response vs DMSO, % at 10 µM;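 active = under 65% GFP response relative to DMSO; inconclusive = yeast strain with under 70 measured events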;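 also: median GFP channel fluorescence per well over the all cells gate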
CIT2-GFP pick2 – yeast CIT2-GFP TOR reporter modulation, second cherry pick; shares compounds with LAP4 TOR yeast; S. cerevisiae CIT2-GFP strain, flow cytometry GFP, 3 h; DMSO control wells read 100%; GFP response vs DMSO, % at 10 µM; hit rate 8% among 590; AID 2624;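 active = GFP response vs DMSO above about 150%, limit read from the data; inconclusive = fewer than 70 events counted for a yeast strain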;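 also: median green fluorescence per well over all gated yeast cells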
AGP1 GFP CP2 – second confirmation of modulators of TOR reporter AGP1-GFP in yeast; shares compounds with LAP4 TOR yeast; 590 tested, under 10 active; S. cerevisiae AGP1-GFP strain, flow cytometry GFP, 3 h; percent response vs DMSO, % at 10 µM;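 active = over 150 percent of DMSO response; inconclusive = yeast strain measured with under 70 events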;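 also: median GFP channel fluorescence over all cells without mother daughter split; sample median GFP divided by mean DMSO control so 100% equals DMSO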
s288c autofluor – yeast s288c autofluorescence artifact, counter-screen; shares compounds with LAP4 TOR yeast; S. cerevisiae s288c, 520 nm autofluorescence, flow cytometry, 3 h; hits give high values; zero means same as solvent-only cells; AID 2757; 610 tested, under 10 active; fluorescence change (kMESF span) at 33 µM;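 active = fluorescence span over the dose series, or activity score, above about 33, limit read from the data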
Active calls of the source: *; ? = inconclusive; . = no result given; ! = a repeat was not active; [ ] = dose if it differs, or a comment. A selection: hits, their analogues and other compounds. The true share with any hit is near 0.92%.

SMILES | MEP2 TOR yeast | LAP4 TOR yeast | RPL19A-GFP yeast | AGP1 TOR yeast | CIT2 TOR yeast | LAP4-GFP pick2 | MEP2-GFP pick2 | RPL19A GFP CP2 | CIT2-GFP pick2 | AGP1 GFP CP2 | s288c autofluor
O=C1/C(=C\c2ccc(Cl)c(Cl)c2)N2CCC1CC2 | 82 | 187* | 91 | 89 | 75 | . | . | . | . | . | .
C#CCOc1cc(C2C3=C(COC3=O)Nc3cc4c(cc32)OCO4)ccc1OC (stereo unspecified) | 172 | 123 | 108 | 103 | 164* | . | . | . | . | . | .
CC[C@@H]1C(=O)OC[C@@H]1Cc1cncn1C | 404*![may fluoresce violet] | 107 | 43*![may fluoresce violet] | ? | ? | . | . | . | . | . | .
CC12CC[C@H]3[C@@H](CCC4(O)C[C@H](O)CCC34/C=N/NC(=O)c3ccccc3[N+](=O)[O-])C1(O)CCC2C1=CC(=O)OC1 (stereo partly specified) | 106 | . | 96 | 104 | 100 | . | . | . | . | . | .
CC1(C)C[C@H]2C=C(C=O)[C@]3(C=O)C[C@]3(C)[C@H]2C1 | 122 | 149 | 61 | 70 | 103 | 198* | 201* | 79 | 188* | 91 | 1.4
Cc1ccc(/C=C2/C(=O)NC(=O)N(CC3CCCO3)C2=O)s1 (stereo unspecified) | 99 | 107 | 99 | 109 | 83 | . | . | . | . | . | .
CC[C@@H]1C(=O)OC[C@@H]1Cc1cncn1C | 100 | 111 | 106 | 95 | 89 | . | . | . | . | . | .
O=C1NC(=O)N(Cc2ccccc2Cl)C(=O)/C1=C/c1cccs1 | 83 | 133 | 95 | 81 | 77 | . | . | . | . | . | .
O=C1NC(=O)N(Cc2ccc(F)cc2)C(=O)/C1=C/c1cccs1 | 99 | 170* | 88 | 91 | 76 | 196* | 133 | 76 | 79 | 81 | 0.1
O=C1NC(=O)C(=Cc2ccc(-c3ccc(Cl)cc3)o2)C(=O)N1 | 90 | 263* | 71 | 66 | 57 | 198* | 123 | 84 | 103 | 89 | 0.5
Cc1ccsc1/C=C1\C(=O)NC(=S)N(C)C1=O | 87 | 52 | 55 | 56 | 90 | 103 | 128 | 67 | 79 | 64 | -1.4
CCCCCCCCn1sccc1=O | 98 | 207* | 88 | 72 | 86 | 180* | 185* | 85 | 174* | 87 | 1.6
CC(C)c1cccc(C(C)C)c1OCCn1ccnc1 | 92 | 91 | 98 | 103 | 87 | . | . | . | . | . | .
O=C1NC(=O)C(=Cc2ccc(-c3ccc(S(=O)(=O)N4CCOCC4)cc3)o2)C(=O)N1 | 91 | 108 | 96 | 89 | 72 | . | . | . | . | . | .
O=C1C(=O)c2ccccc2-c2ccccc21 | 99 | 105 | 95 | 77 | 81 | . | . | . | . | . | 2.1
COc1ccc2c(c1OC)C(=O)OC2c1c(O)n(Cc2ccc(F)cc2)c(=O)[nH]c1=O (stereo unspecified) | 113 | 113 | 97 | 103 | 94 | . | . | . | . | . | .
CCCCCCCCc1ccc(O)cc1 | 99 | 111 | 98 | 97 | 89 | . | . | . | . | . | .
CC[C@H](C)/C=C(C)/C=C/C1=CC2=C(Cl)C(=O)[C@@](C)(OC(C)=O)C(=O)C2=CO1 | 79 | 75 | 28* | 8 | 74 | 71 | 97 | 29* | 77 | 14 | 2
Cc1cccc(C#N)c1 | 102 | 108 | 99 | 100 | 88 | . | . | . | . | . | .
C/C(=C\c1ccc(N(C)C)cc1)[N+](=O)[O-] | 102 | 155* | 102 | 102 | 100 | 103 | 93 | 98 | 111 | 99 | .
COC(=O)C1=C(c2cc3ccccc3s2)C[C@@H]2CC[C@H]1N2C(=O)NC1CCCCC1 | 91 | 125 | 95 | 84 | 86 | . | . | . | . | . | .
CN1C(=O)/C(=C/c2ccc(Cl)s2)C(=O)NC1=S | 85 | 118 | 100 | 70 | 92 | . | . | . | . | . | .
CNC(=O)Nc1ccc(C(=O)N/N=C\C23CC[C@@H](O)CC2(O)CC[C@@H]2[C@@H]3CCC3(C)C(C4=CC(=O)OC4)CCC23O)cc1 (stereo partly specified) | 200*[may fluoresce violet] | 92 | 45*[may fluoresce violet] | 19 | ? | . | . | . | . | . | .
